# Laboratory results: PubChem BioAssay (NCATS)
# Inconclusive results are not listed. Values without a mark were called inactive. The source made the active and inactive calls. Calls follow the shape of the full dose curve.
# Assay: Primary qHTS for inhibitors of MERS-S pseudo-typed particle cell entry (AID 1479149); also: nearly all actives have a fitted effect of over 60% in size
# Settings: MERS-S pseudotyped particle entry, luciferase; series mostly up to 57.1 µM; activity change, negative = inhibition: at the top concentration
# % is scaled to controls: 0 for no effect and ±100 for the full control effect.
SMILES,"activity change, negative = inhibition",outcome
S=P(N1CC1)(N1CC1)N1CC1,3.72% [at 0.573 µM],
COc1nccnc1NS(=O)(=O)c1ccc(N)cc1,,inactive
CO[C@@]1(NC(=O)Cc2cccs2)C(=O)N2C(C(=O)O)=C(COC(N)=O)CS[C@@H]21,,inactive
Cc1ncc(CO)c(CO)c1O,,inactive
Nc1ccc(S(=O)(=O)NC(=O)c2ccccc2)cc1,,inactive
CN(C)C(=O)COC(=O)Cc1ccc(OC(=O)c2ccc(N=C(N)N)cc2)cc1,-13.1%,
Nc1ccc(S(=O)(=O)Nc2ccnn2-c2ccccc2)cc1,,inactive [at 26.4 µM]
Cc1ccc(Cl)c(Nc2ccccc2C(=O)O)c1Cl,,inactive
CCCC(=O)OCOC(=O)C1=C(C)NC(C)=C(C(=O)OC)C1c1cccc(Cl)c1Cl (stereo unspecified),,inactive
CC(=O)OC(C)C[N+](C)(C)C (stereo unspecified),,inactive
Cc1cccn2c(=O)c(-c3nnn[nH]3)cnc12,,inactive [at 26.4 µM]
NC(=O)c1ccc([N+](=O)[O-])cc1Cl,,inactive
Cc1ccccc1OCC(O)CO (stereo unspecified),,inactive
Cc1c(F)c(N2CCNC(C)C2)cc2c1c(=O)c(C(=O)O)cn2C1CC1 (stereo unspecified),-25.7%,
CN(C)CCN(Cc1ccsc1)c1ccccn1,,inactive
CC(=O)Oc1cccc(O)c1,-22.5%,
CCN1CCCC1CNC(=O)c1cc(S(=O)(=O)CC)c(N)cc1OC (stereo unspecified),2.2%,
O=C1c2c(O)cccc2Cc2cccc(O)c21,,inactive
Cc1cc(NS(=O)(=O)c2ccc(N)cc2)nc(C)n1,,inactive

SMILES,"activity change, negative = inhibition",outcome
CCCCCCCCCCCCCCCC(=O)OCCC1CCN(CCCN2c3ccccc3Sc3ccc(S(=O)(=O)N(C)C)cc32)CC1,,inactive
CS(=O)(=O)c1ccc([C@@H](O)[C@@H](CO)NC(=O)C(Cl)Cl)cc1,,inactive
CCCCCCCCCCCCCCCC(=O)OC(C)C,,inactive
CCN(CC)CCNC(=O)c1ccc(N)cc1,,inactive
O=S(=O)(O)CCS,,inactive
CCCN1CCCC[C@H]1C(=O)Nc1c(C)cccc1C,,inactive
Nc1ccc(S(=O)(=O)Nc2ccc(Cl)nn2)cc1,,inactive
CCOC(=O)O[C@]1(C(=O)OCCl)CC[C@H]2[C@@H]3CCC4=CC(=O)C=C[C@]4(C)[C@H]3[C@@H](O)C[C@@]21C,4.53%,
O=S(=O)(O)c1ccc2nc(-c3ccccc3)[nH]c2c1,,inactive
Nc1ccc(C(=O)Oc2ccccc2)c(O)c1,-15.5%,
CC(=O)[C@@]1(O)CC[C@H]2[C@@H]3C[C@H](C)C4=CC(=O)C=C[C@]4(C)[C@@]3(F)[C@@H](O)C[C@@]21C,,inactive
CC(=O)CC(c1ccccc1)c1c(O)c2ccccc2oc1=O (stereo unspecified),,inactive
CC(C)(Oc1ccc(Cl)cc1)C(=O)OCCCOC(=O)C(C)(C)Oc1ccc(Cl)cc1,4.77%,
C#C[C@]1(O)CC[C@H]2[C@@H]3CCc4cc(OC5CCCC5)ccc4[C@H]3CC[C@@]21C,4.24%,
NC(N)=Nc1nc(CSCC/C(N)=N/S(N)(=O)=O)cs1,,inactive
CCOC(=O)[C@H](CCc1ccccc1)N[C@@H](C)C(=O)N1CCC[C@H]1C(=O)O,,inactive
CCO/C([O-])=N/c1c[n+](N2CCOCC2)no1,,inactive
O=C(O)[C@@H](O)[C@H](O)[C@H](O)[C@@H](O)C(=O)O,,inactive
Cc1nnc(NS(=O)(=O)c2ccc(N)cc2)s1,2.31%,

# Assay: Primary qHTS for Vero E6 cytotoxicity: counterscreen for inhibitors of SARS-S pseudo-typed particle cell entry (AID 1479150)
# Settings: cell viability; series mostly up to 57.1 µM; activity change, negative = cytotoxicity: at the top concentration
SMILES,"activity change, negative = cytotoxicity",outcome
S=P(N1CC1)(N1CC1)N1CC1,-9.38% [at 0.573 µM],
COc1nccnc1NS(=O)(=O)c1ccc(N)cc1,,inactive
CO[C@@]1(NC(=O)Cc2cccs2)C(=O)N2C(C(=O)O)=C(COC(N)=O)CS[C@@H]21,-12.1%,
Cc1ncc(CO)c(CO)c1O,4.26%,
Nc1ccc(S(=O)(=O)NC(=O)c2ccccc2)cc1,,inactive
CN(C)C(=O)COC(=O)Cc1ccc(OC(=O)c2ccc(N=C(N)N)cc2)cc1,,inactive
Nc1ccc(S(=O)(=O)Nc2ccnn2-c2ccccc2)cc1,,inactive [at 26.4 µM]
Cc1ccc(Cl)c(Nc2ccccc2C(=O)O)c1Cl,3.36%,
CCCC(=O)OCOC(=O)C1=C(C)NC(C)=C(C(=O)OC)C1c1cccc(Cl)c1Cl (stereo unspecified),,inactive
CC(=O)OC(C)C[N+](C)(C)C (stereo unspecified),2.69%,
Cc1cccn2c(=O)c(-c3nnn[nH]3)cnc12,-10.1% [at 26.4 µM],
NC(=O)c1ccc([N+](=O)[O-])cc1Cl,2.67%,
Cc1ccccc1OCC(O)CO (stereo unspecified),,inactive
Cc1c(F)c(N2CCNC(C)C2)cc2c1c(=O)c(C(=O)O)cn2C1CC1 (stereo unspecified),2.24%,
CN(C)CCN(Cc1ccsc1)c1ccccn1,-12.8%,
CC(=O)Oc1cccc(O)c1,,inactive
CCN1CCCC1CNC(=O)c1cc(S(=O)(=O)CC)c(N)cc1OC (stereo unspecified),-4.37%,
O=C1c2c(O)cccc2Cc2cccc(O)c21,,inactive
Cc1cc(NS(=O)(=O)c2ccc(N)cc2)nc(C)n1,-17.9%,

SMILES,"activity change, negative = cytotoxicity",outcome
CCCCCCCCCCCCCCCC(=O)OCCC1CCN(CCCN2c3ccccc3Sc3ccc(S(=O)(=O)N(C)C)cc32)CC1,,inactive
CS(=O)(=O)c1ccc([C@@H](O)[C@@H](CO)NC(=O)C(Cl)Cl)cc1,,inactive
CCCCCCCCCCCCCCCC(=O)OC(C)C,1.95%,
CCN(CC)CCNC(=O)c1ccc(N)cc1,,inactive
O=S(=O)(O)CCS,-10.1%,
CCCN1CCCC[C@H]1C(=O)Nc1c(C)cccc1C,0.325%,
Nc1ccc(S(=O)(=O)Nc2ccc(Cl)nn2)cc1,-6.21%,
CCOC(=O)O[C@]1(C(=O)OCCl)CC[C@H]2[C@@H]3CCC4=CC(=O)C=C[C@]4(C)[C@H]3[C@@H](O)C[C@@]21C,,inactive
O=S(=O)(O)c1ccc2nc(-c3ccccc3)[nH]c2c1,,inactive
Nc1ccc(C(=O)Oc2ccccc2)c(O)c1,,inactive
CC(=O)[C@@]1(O)CC[C@H]2[C@@H]3C[C@H](C)C4=CC(=O)C=C[C@]4(C)[C@@]3(F)[C@@H](O)C[C@@]21C,,inactive
CC(=O)CC(c1ccccc1)c1c(O)c2ccccc2oc1=O (stereo unspecified),-0.0519%,
CC(C)(Oc1ccc(Cl)cc1)C(=O)OCCCOC(=O)C(C)(C)Oc1ccc(Cl)cc1,,inactive
C#C[C@]1(O)CC[C@H]2[C@@H]3CCc4cc(OC5CCCC5)ccc4[C@H]3CC[C@@]21C,,inactive
NC(N)=Nc1nc(CSCC/C(N)=N/S(N)(=O)=O)cs1,,inactive
CCOC(=O)[C@H](CCc1ccccc1)N[C@@H](C)C(=O)N1CCC[C@H]1C(=O)O,,inactive
CCO/C([O-])=N/c1c[n+](N2CCOCC2)no1,-1.05%,
O=C(O)[C@@H](O)[C@H](O)[C@H](O)[C@@H](O)C(=O)O,,inactive
Cc1nnc(NS(=O)(=O)c2ccc(N)cc2)s1,0.528%,
